Experimental findings from PubChem BioAssay (EPA / NIEHS) are described below.

Assay [1] can be described thus: IUF_NPC2a_radial_glia_migration_72hr: Leibniz Research Institute for Environmental Medicine (IUF) 72-hour Neural Progenitor Cell Migration Assay for Radial Glia Migration (NPC2a) (AID 2284299). The essentials:
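Human fetal cortex (GW 16-19) neural progenitor spheres, 0.3 mm, plated on poly-D-lysine/laminin in N2 differentiation medium with compound from day 0. Radial glia migration distance (um, sphere core edge to migration edge) measured manually in four directions on 72 h brightfield images; well mean used.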

Assay [2] is described as follows: IUF_NPC2b_neuronal_migration_120hr: Leibniz Research Institute for Environmental Medicine (IUF) 120-hour Neural Progenitor Cell Migration Assay for Neuron Migration (NPC2b) (AID 2284300). The gist of the method:
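0.3 mm hNPC spheres on poly-D-lysine/laminin in N2 differentiation medium exposed 120 h, half-medium refresh day 3; 7 concentrations, DMSO max 0.1%. Neuron (TUBB3) distance from sphere core by ICC imaging, normalised to radial glia migration.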

A short description of assay [3]: IUF_NPC3_neuronal_differentiation_120hr: Leibniz Research Institute for Environmental Medicine (IUF) 120-hour Neuronal Differentiation Assay (NPC3) (AID 2284301). The essentials: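 Primary human fetal neural progenitor spheres (GW 16-19, 0.3 mm) plated on poly-D-lysine/laminin in N2 medium, exposed from day 0 for 120 h with half-medium refresh at day 3. TUBB3+ cells as percent of Hoechst nuclei in migration area; DMSO baseline.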

Assay [4] can be described thus: IUF_NPC4_neurite_length_120hr: Leibniz Research Institute for Environmental Medicine (IUF) 120-hour Neuronal Morphology Assay for Neurite Length (NPC4) (AID 2284302). The gist of the method:
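Human fetal cortex (GW 16-19) neural progenitor spheres, 0.3 mm, were plated on poly-D-lysine/laminin in N2 differentiation medium and exposed from day 0 for 120 h, half-feeding at day 3. Mean TUBB3+ neurite length (µm) came from skeletonized images, relative to DMSO.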

The nature of assay [5]: IUF_NPC5_oligodendrocyte_differentiation_120hr: Leibniz Research Institute for Environmental Medicine (IUF) 120-hour Oligodendrocyte Differentiation Assay (NPC5) (AID 2284304; active = hit-call score of the fitted dose curve at least 0.9, where 1 is the maximum;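 also: primary human fetal neural progenitor spheres plated to migrate and differentiate; share of O4-positive cells among Hoechst nuclei found by CNN image analysis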). The essentials: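 Human fetal neural progenitor spheres (0.3 mm) plated on poly-D-lysine/laminin in N2 differentiation medium and exposed for 120 h at 7 concentrations, with half-medium renewal at day 3. O4-positive cells identified by CNN, expressed as percent of Hoechst nuclei.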

Assay [6] can be described thus: IUF_NPC4_neurite_area_120hr: Leibniz Research Institute for Environmental Medicine (IUF) 120-hour Neuronal Morphology Assay for Neurite Area (NPC4) (AID 2284305; active = hit-call score of the fitted dose curve at least 0.9, where 1 is the maximum). The gist of the method: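 Human fetal cortex-derived neural progenitor spheres (0.3 mm, GW 16-19) plated on poly-D-lysine/laminin in N2 differentiation medium and exposed from day 0 for 120 h across 7 concentrations plus solvent control. Neurite area is mean pixel area per TUBB3-positive neuron via skeletonization, analysed relative to DMSO.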

Assay [7] can be described thus: IUF_NPC2-5_cytotoxicity_72hr: Cytotoxicity Assessment at 72 hours in the Leibniz Research Institute for Environmental Medicine (IUF) Neural Progenitor Cell Migration and Differentiation Assay for Cytotoxicity (NPC2-5) (AID 2284306; active = hit-call score of the fitted dose curve at least 0.9, where 1 is the maximum;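 also: LDH release into supernatant measured by resorufin fluorescence marking membrane damage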). The essentials: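 Human fetal (GW 16-19) neural progenitor spheres, 0.3 mm, plated on poly-D-lysine/laminin in N2 differentiation medium and exposed from day 0 to 7 concentrations plus solvent control (DMSO ≤0.1%). LDH-dependent resazurin-to-resorufin fluorescence in supernatant at 72 h.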

The nature of assay [8]: IUF_NPC2-5_cytotoxicity_120hr: Cytotoxicity Assessment at 120 hours in the Leibniz Research Institute for Environmental Medicine (IUF) Neural Progenitor Cell Migration and Differentiation Assay (NPC2-5) (AID 2284307; active = hit-call score of the fitted dose curve at least 0.9, where 1 is the maximum;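 as to AC50: LDH released into supernatant as membrane damage marker via resorufin fluorescence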). The gist of the method:
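Human fetal (GW 16-19) neural progenitor spheres (0.3 mm) plated on poly-D-lysine/laminin in N2 differentiation medium, exposed 120 h with half-medium renewal at day 3; 7 concentrations plus solvent control, DMSO ≤0.1%. LDH release in supernatant read by resorufin fluorescence.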

Assay [9] in a line: IUF_NPC2-5_cell_number_120hr: Cell Number Assessment at 120 hours in the Leibniz Research Institute for Environmental Medicine (IUF) Neural Progenitor Cell Migration and Differentiation Assay (NPC2-5) (AID 2284308).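 Also: count of Hoechst-stained nuclei in migration zone around plated human neural progenitor spheres.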 The gist of the method: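 Human fetal neural progenitor spheres (0.3 mm) plated on poly-D-lysine/laminin in N2 differentiation medium, exposed five days across 7 concentrations with half-medium refresh at day 3. Hoechst-positive nuclei counted in migration area at 120 h, relative to DMSO.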

Assay [10] is described as follows: IUF_NPC2-5_viability_120hr: Viability Assessment at 120 hours in the Leibniz Research Institute for Environmental Medicine (IUF) Neural Progenitor Cell Migration and Differentiation Assay (NPC2-5) (AID 2284312). The gist of the method: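 Human fetal (GW 16-19) neural progenitor spheres of 0.3 mm were plated on poly-D-lysine/laminin in N2 differentiation medium and exposed from day 0 for 120 h, with half-medium refresh at day 3. Viability was read as alamar blue resazurin-to-resorufin fluorescence against DMSO.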

Assay [11] in a line: CCTE_Mundy_HCI_iCellGluta_NOG_NeuriteLength: CCTE's Neurite Outgrowth Assay in iCellGluta cells for Neurite Length, Mundy Lab (AID 2284318; active = hit-call score of the fitted dose curve at least 0.9, where 1 is the maximum). The essentials:
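Automated high-content imaging of betaIII-tubulin (Alexa Fluor-488) and Hoechst-stained cells gave neurite length, normalized to the DMSO baseline.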

A short description of assay [12]: VALA_TUBHUV_Agonist_CellCount: Viability Assessment in the VALA Sciences human Umbilical Vein Endothelial Tubule Formation (TUBHUV) Agonism Assay (AID 2284309; active = hit-call score of the fitted dose curve at least 0.9, where 1 is the maximum). The essentials:
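HUVEC co-cultured 1:3 with HDF for 3 days in 10 ng/ml VEGF, then compounds added in VEGF medium for a further 3 days (72 h). Nuclear-stain/CD31 imaging cell count. Positive-direction fit versus 0.1% DMSO vehicle.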

Assay [13] in a line: VALA_TUBHUV_Antagonist_CellCount: Viability Assessment in the VALA Sciences human Umbilical Vein Endothelial Tubule Formation (TUBHUV) Antagonism Assay (AID 2284310; active = hit-call score of the fitted dose curve at least 0.9, where 1 is the maximum). The gist of the method: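 HUVEC co-cultured with HDF (1:3) 3 days in 10 ng/ml VEGF, then 3 days with compounds in VEGF medium. Fixed, nuclear stain and CD31 immunofluorescence, imaged; cell counts fitted versus 0.1% DMSO, loss of signal read as lower viability.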

The next assay deals with IYD (gene 389434). Briefly: CCTE_GLTED_hIYD: CCTE's human Iodotyrosine Deiodinase (xIYD) Inhibition Assay, Great Lakes Toxicology and Ecology Division (GLTED) Lab (AID 2284317; active = hit-call score of the fitted dose curve at least 0.9, where 1 is the maximum;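 also: cell-free human IYD enzyme made in baculovirus insect cells; iodide freed from monoiodotyrosine measured by cerium arsenite color change at 420 nm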). The gist of the method: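 Human IYD expressed in a baculovirus-insect cell system was incubated 3 h with monoiodotyrosine and test chemical. Released iodide, separated on Dowex columns, was quantified by the Sandell-Kolthoff reaction at 420 nm; plates were normalized to MNT and DMSO/NaOH controls.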

Read-out in the next assay: CD69, CD69 (gene 969)
Briefly: BSK_LPS_CD69: BioMAP Diversity Plus: LPS Assay for CD69 Biomarker Activity (AID 2284303). Particulars: primary human HUVEC with PBMC. The essentials:
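Human umbilical vein endothelial cells co-cultured with PBMC under LPS stimulation, chemical exposure 24 h; cell-surface CD69 measured by ELISA and fitted in the positive direction versus DMSO.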

A further assay concerns TTR (gene 7276). Briefly: CCTE_GLTED_hTTR_0.5uM: CCTE's human Transthyretin (hTTR) Inhibition Assay, with 0.5uM TTR, Great Lakes Toxicology and Ecology Division (GLTED) Lab (AID 2284320). The gist of the method:
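Cell-free displacement assay in which human TTR at 0.5 uM was incubated with test chemical for 2 h. Displacement of the ANSA probe was read by fluorescence at 380 nm excitation/475 nm emission. Loss of signal was fitted in the positive direction versus DMSO.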

Assay [14] is described as follows: CCTE_Deisenroth_5AR_NBTE_donor: CCTE's 5alpha-reductase NanoBRET Target Engagement Assay […], Deisenroth Lab (AID 2284319). To be noted: actives raise or lower the signal. The essentials:
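In this secondary endpoint, donor luminescence from SRD5A2-NanoLuc in transfected HEK293T flags artifacts. Test chemical (10 nM - 29.9 uM) is present five hours, tracer the last two; mock-tracer wells run plate-matched; data fitted bidirectionally against DMSO.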
A general note: BRET reads energy transfer from a luciferase to a nearby fluorophore.

SMILES strings stand for the structures. “And” between values parts separate entries of the source, which are not always exact repeats. Equal entries are not always repeated. Inconclusive results are not listed. A structure can be active in one record and inactive in another. The source made the active and inactive calls. The calls were made as follows, unless noted: active = hit-call score of the fitted dose curve at least 0.9, where 1 is the maximum; inactive = score below 0.9.

By AC50 is commonly meant the midpoint of the concentration-response curve, whichever way the signal moves. Consider `COP(=S)(OC)Oc1ccc([N+](=O)[O-])cc1`, for which the call in [1], in [2], in assay [3], in assay [4], in [5] and in assay [6] was inactive. For the same molecule, the call in [7], in assay [8], in [9] and in assay [10] was inactive. Moreover, the AC50 in assay [11] was 21.6 µM (active).

Regarding `CC1(C)C(C=C(Cl)Cl)C1C(=O)OC(C#N)c1ccc(F)c(Oc2ccccc2)c1` (stereo not given), the call in assay [1], in assay [2], in assay [3], in [4], in [6] and in assay [7] was inactive. The call in assay [8], in [9], in [10] and in assay [11] was inactive. The AC50 was 0.227 µM (active) in assay [5] and 9.9 µM (active) in [11].

Consider `O=C(O)COc1ccc(Cl)cc1Cl`, for which the result in assay [1], in assay [2], in assay [3], in [4], in assay [7] and in assay [8] was inactive. In addition, the molecule was called inactive in assay [9], in assay [10] and in assay [11].

`Oc1cc(Cl)ccc1Oc1ccc(Cl)cc1Cl`: the call in assay [12] and in assay [13] was inactive. In the assay with IYD (gene 389434), the half-maximal activity concentration (AC50) is 37.2 µM (active) and 55.2 µM (active) and 24.3 µM (active).

For `O=C(O)C(F)(F)C(F)(F)C(F)(F)C(F)(F)C(F)(F)C(F)(F)C(F)(F)F`, the outcome in [1] is “inactive”; in assay [2], “inactive”; in assay [3], “inactive”; in [4], “inactive”; in the assay with CD69, CD69 (gene 969), “inactive”; in assay [5], “inactive”. Further, the call in assay [6], in assay [7], in assay [8], in assay [9], in assay [10] and in assay [11] was inactive. The AC50 with CD69, CD69 (gene 969) was 220 nM (active) and 30 µM (active); in the assay with TTR (gene 7276), 450 nM (active) [middle of 4 runs].

For the molecule `CNC(=O)CSP(=S)(OC)OC`, the outcome in assay [1], in assay [2], in [3], in assay [4], in assay [5] and in assay [6] was inactive. The molecule was classed as inactive in [7], in [8], in [9], in [10] and in assay [11].

Regarding `CC(C)N(C(=O)COc1nnc(C(F)(F)F)s1)c1ccc(F)cc1`, the call in [1], in [2], in [3], in assay [4], in assay [5] and in assay [6] was inactive. Further, the molecule was called inactive in assay [7], in assay [9], in assay [10] and in [11]. Further, the half-maximal activity concentration (AC50) in assay [8] is 0.0343 µM (active).

For the molecule `CCC(C)(NC(=O)c1cc(Cl)c(C)c(Cl)c1)C(=O)CCl` (stereo not given), in assay [14], the outcome was inactive.

As to `CCC(C)Nc1c([N+](=O)[O-])cc(C(C)(C)C)cc1[N+](=O)[O-]` (stereo not given), the result in [14] was inactive.

With `O=S1OCC2C(CO1)C1(Cl)C(Cl)=C(Cl)C2(Cl)C1(Cl)Cl` (stereo not given), the molecule was called inactive in assay [1], in assay [2], in assay [3], in assay [4], in assay [6] and in assay [7]. The molecule was classed as inactive in [8], in assay [9], in assay [10] and in assay [14]. Moreover, the half-maximal activity concentration (AC50) is 2.92 µM (active) in assay [5] and 8.78 µM (active) in assay [11].
